IL1B secr inh – inflammasome signaling inhibition, IL-1 beta readout; THP-1 LPS/ATP IL-1B secretion, AlphaLISA, 16 h; stronger effect = lower value; activity change, % at 57.5 µM; 4.7% of 360,000 active; AID 743279; in the data active = activity change below about -50%; inconclusive = mostly about -30% to -49%
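Secreted IL-1B measured by AlphaLISA bead assay after 16 h compound exposure of THP-1 cells; compounds (final up to 57.5 uM) added 1 h before LPS (250 ng/mL) and ATP (1.25 mM) stimulation; lower signal means less secretion.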
HT1080NT lethal – kills 2HG-producing HT-1080-NT fibrosarcoma cells. HT-1080-NT fibrosarcoma viability, CellTiter-Glo ATP luminescence, 48 h. Potency, µM (top dose mostly 46.1 µM), inactives show top-dose activity, negative = less viability, actives largely listed as cytotoxic. 1.6% of 360,000 active. AID 686970;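 also: NT is the 2HG producing partner of a matched IDH1 knockdown line; potency is read from the fitted curve at half-maximal effect; 0% = DMSO-treated cells and -100% = media-only wells without cells; nearly all actives have a fitted effect of over 55% in size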
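A 48-hour cytotoxicity screen used HT-1080-NT cells plated 2 hours before compound delivery. ATP-based CellTiter-Glo luminescence measured viability, normalized to DMSO and no-cell controls.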
HT1080 IDH1KD tx – kills HT-1080 cells with IDH1 knockdown; HT-1080 IDH1 knockdown viability, ATP luminescence, 48 h; Potency, µM (doses to about 46.1 µM), without a hit: top-dose activity, negative = toxicity, usual class: cytotoxic; 2% of 360,000 active; AID 686971;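 also: potency is read from the fitted curve at half-maximal effect; 0% = DMSO wells and -100% = cell-free medium wells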
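Knockdown cells (IDH1KD HT-1080) received compounds 2 h after plating at 750 cells/well and were kept 48 h at 37 °C in 5% FBS RPMI. A CellTiter-Glo luminescence read gave % activity for curve fitting.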
TDP1 cell CPT – DT40-hTDP1 cell growth loss with CPT; chicken DT40 Tdp1-/-;hTDP1 cells + 20 nM CPT, ATP luminescence, 48 h; Potency, µM (series often up to 46.2 µM), inactives show at the top dose activity change, negative = growth inhibition, usual class: inhibitors; 12% of 420,000 active; AID 686979; also: potency is read from the fitted curve at half-maximal effect; nearly all actives have a fitted effect of over 55% in size
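Chicken DT40 Tdp1-/- cells complemented with human TDP1, 400 cells/well, exposed to compounds plus 20 nM camptothecin for at least 48 h at 37 C; viability read as ATP content by CellTiter-Glo luminescence.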
DT40 TDP1 no CPT – qHTS for Inhibitors of human tyrosyl-DNA phosphodiesterase 1 (TDP1): qHTS in cells in absence of CPT; DT40 Tdp1-/- hTDP1 cells, no CPT, ATP luminescence, 48 h; Potency, µM (top dose mostly 46.2 µM), for inactives: top-dose activity change, negative = growth inhibition, usual class: inhibitors; 15% of 420,000 active; AID 686978, 2013; also: potency is read from the fitted curve at half-maximal effect; nearly all actives have a fitted effect of over 55% in size
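Seeded 400 DT40-hTDP1 cells/well (vehicle DMSO, no 20 nM CPT); pinned compounds; ≥48 hr at 37 °C; CellTiter-Glo luminescence as viability measure.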
ELG1 DNA repair – inhibitors of ELG1-dependent DNA repair in HEK293T cells. AID 504467. HEK293T ELG1-luciferase reporter, luminescence, 16 h; DNA damage induced by 5-fluorouridine. 2.3% of 330,000 active. Potency, µM (highest dose often 46.1 µM), for the others: at the top dose activity change, negative = inhibition, usual class: inhibitors; also: potency is read from the fitted curve at half-maximal effect; nearly all actives have a fitted effect of over 55% in size
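5-Fluorouridine DNA damage + compound/DMSO, 2,000 cells/well, 16 h, 37 °C/5% CO2. ONE-Glo, 30 min RT, luminescence. Readout = decrease in reporter signal.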
* marks the source's active call; other numbers are inactive results; i = inactive; ? = inconclusive; · = not tested or not shown; [ ] = another dose, or the depositor's remark. Compounds with a hit are over-represented: about 19% of the library has one in this group of screens. Unless noted, calls follow the shape of the dose curve; as a rule, active = well fitted curve in the direction sought with a large enough effect; inconclusive = small, poorly fitted or top-dose-only effect, or another doubt; inactive = no such curve, though single readings can be large; an effect the other way counts as inactive or inconclusive. Unless noted, % is scaled to controls: 0 for no effect and ±100 for the full control effect.

SMILES | IL1B secr inh | HT1080NT lethal | HT1080 IDH1KD tx | TDP1 cell CPT | DT40 TDP1 no CPT | ELG1 DNA repair
COc1ccc2c(c1)C=C/C2=C\c1ccc(N(C)C)cc1 | · | · | · | -70% | ? | ·
CC(C)c1ccc(NC(=O)C2Cc3ccccc3N2C(=O)c2ccccc2)cc1 (stereo not drawn) | · | · | · | 18µM* | 5.8µM* | ·
COc1ccccc1C1C(C(C)=O)=C(O)C(=O)N1c1ccc(O)cc1 (stereo not drawn) | 21 | 5% | 11% | 2% | -11% | -4%
CCOc1ccccc1NC(=O)C(=O)CC(=O)c1ccc(OC)cc1 | 28 | -16% | -14% | ? | 21µM* | ?
CCCOc1ccccc1C1C(C(=O)Nc2ccccc2)=C(C)Nc2nnnn21 (stereo not drawn) | · | · | · | -17% | -22% | ·
O=C(COc1ccc(Cl)cc1)OCCNC12CC3CC(CC(C3)C1)C2 | · | · | · | 12% | -12% | ·
Cc1ccc(S(=O)(=O)N2CCN(C(=O)C(C)Cn3cncn3)CC2)cc1 (stereo not drawn) | -5 | -7% | -1% | 8% | 1% | 7%
COc1ccc(C(=O)CNc2ccccc2C#N)cc1 | -9 | 1% | -9% | ? | 21µM* | ?
CC(C)=CCC[C@H](C)C[C@@H]1CC2=C(C(=O)OC(C)(C)O2)[C@@H](c2ccc(F)cc2)O1 | 0 | 13% | 3% | ? | 16µM* | ·
CCOc1ccc(NC(=S)N(CCOC)C2CCN(C(C)C)CC2)cc1 | -17 | -2% | 0% | 2% | -33% | -17%
COc1ccc(-c2nc(CN3CCN(c4cc(C)nc(C)c4)CC3)c(C)o2)c2ccccc12 | -105* | 13µM* | 15µM* | -104% | ? | 13%
CC(C)(C)NC(=O)C12CCC(C)(c3nc4ccccc4nc31)C2(C)C (stereo not drawn) | 21 | 9% | -12% | 11µM* | 22µM* | -5%
CCC(=O)c1c(O)cc(O)cc1O | · | · | · | -12% | -27% | ·
Cc1noc(C)c1COc1ccccc1C(=O)N(C)CC(=O)Nc1ccc(F)c(F)c1F | 7 | 7% | 2% | 13% | 7% | 0%
NS(=O)(=O)c1ccc(CCNC(=O)COC(=O)Cc2c(F)cccc2Cl)cc1 | i | 11% | -10% | 7% | 5% | 11%
O=C(COC(=O)COc1ccc(Cl)cc1Cl)NC1CCS(=O)(=O)C1 (stereo not drawn) | -1 | 6% | 8% | 8% | 4% | 26%
CCOc1ccc(NC(=O)CSc2ccc(-c3sc(-c4ccccc4)nc3C)nn2)cc1 | · | · | · | -88% | ? | ·
CCc1ccccc1N1C(=O)CN(Cc2cc(OC)c(OC)c(OC)c2)C1=S | -9 | -9% | 0% | ? | 21µM* | -25%
CCOC(=O)N1CCN(C(=O)C[C@@H]2C[C@@]3(C(=O)OC)CC(C)(C)CC=C3N(Cc3cccc4ccccc34)C2=O)CC1 | -22 | ? | ? | 16µM* | 18µM* | ·
COc1ccccc1/C=C\C(=O)NCC(=O)N/N=C/c1ccc(O)cc1O | 71 | ? | 9.2µM* | ? | ? | 23µM*
CCc1ccc(NC(=O)C2CCN(S(=O)(=O)c3ccc4c(c3)N(C(C)=O)CCO4)CC2)cc1 | 11 | -3% | 0% | -28% | 18µM* | -1%
COCc1c(C(=O)NCc2ccccc2CN2CCCC2)oc2ccccc12 | -12 | -5% | -2% | -25% | -23% | 1%
Oc1ccc2c(c1)c1c3n2CCNC3CCC1 (stereo not drawn) | 4 | 4% | 11% | 8% | -16% | 6%
CCN(CC(=O)Nc1c(C(=O)OC)[nH]c2ccc(Cl)cc12)c1ccc2c(c1)OCO2 | -8 | -21% | -18% | ? | 26µM* | 23µM*
Cc1nc2ccccc2nc1C | · | · | · | 10% | 6% | ·
SMILES | IL1B secr inh | HT1080NT lethal | HT1080 IDH1KD tx | TDP1 cell CPT | DT40 TDP1 no CPT | ELG1 DNA repair
O=Cc1ccc(/C=C2\C=Cc3ccccc32)cc1 | · | · | · | 5.6µM* | 6.3µM* | ·
Cc1ccc(NS(=O)(=O)c2cc(C(=O)N(C)C)ccc2C)cc1C | 37 | 9% | 5% | 21% | -22% | 7%
CC(C)(C)c1ccc(C(=O)NCC(c2cccs2)S(=O)(=O)c2ccccc2)cc1 (stereo not drawn) | · | · | · | 16µM* | 15µM* | ·
Cn1c(CNC(=O)C(Cc2ccccc2)NC(=O)c2ccccc2F)cc(=O)n(C)c1=O (stereo not drawn) | -15 | 2% | 4% | -15% | 11% | 1%
O=C(c1ccc2c(=O)n(CC3CCCO3)c(=S)[nH]c2c1)N1CCN(C(=O)c2ccco2)CC1 (stereo not drawn) | · | 10% | -1% | ? | ? | ·
CCCCCN(C(=O)CN1CCC(Cc2ccccc2)CC1)c1c(N)n(CCCC)c(=O)[nH]c1=O | -78* | -9% | -9% | -30% | ? | -1%
COC(=O)[C@@]12C[C@@H](CC(=O)NCc3cccc(C(F)(F)F)c3)C(=O)N(Cc3ccc4c(c3)OCO4)C1=CCC(C)(C)C2 | -71* | 13µM* | 21µM* | ? | 18µM* | ·
CCc1nc2c(OCc3ccc4c(c3)OCO4)cccn2c1N(C=O)Cc1ccccc1 | -12 | 3% | 2% | ? | ? | ·
Cc1ccc(/C=N/Nc2nc(C)cc(C)n2)cc1 | 4 | 4% | 5% | 16% | ? | 0%
CC(C)(C)C(=O)OCC1OC(n2cnc(C(N)=O)n2)C(O)C1O (stereo not drawn) | 7 | 3% | 7% | 16µM* | ? | 4%
COC(=O)C(Cc1c[nH]c2ccccc12)NC(=O)c1cccs1 (stereo not drawn) | 75 | 6% | 9% | -11% | -1% | 0%
COc1ccc2nc(N3CCN(C(=O)C4CC4)CC3)sc2c1 | · | · | · | -3% | -25% | ·
CCOc1ccc(C(=O)Nc2ccc3nc(N(CC)CC)cc(C)c3c2)cc1 | · | · | · | 18µM* | ? | ·
O=C(Nc1ccon1)c1cccc(S(=O)(=O)N2CCCCC2)c1 | 33 | -8% | -4% | ? | 0% | ?
O=C(NCCN1CCN(c2cccc(Cl)c2)CC1)Nc1ccccc1 | -17 | -6% | -9% | ? | 15µM* | 0%

High-throughput results from PubChem.
